# Several values for one entry are separate records, joined by “and”; a condition that tells them apart may be missing. Equal values may be shown once. Records with an inconclusive call do not appear. For part of these data: Entries with a potency or affinity are not part of this list. Activity calls are given as the source filed them. Unless noted, the rule behind the calls is not given here.
# How the values were obtained:
# [1] = restoration of touch response, mutant HTT neurons – whole organism, C. elegans mechanosensory neurons, N-terminal huntingtin (AID 1599); conditions: C. elegans polyQ-huntingtin mechanosensory neurons, stronger effect = higher value
# [2] = GFP-Q80 aggregate reduction, neuronal-like cells, cell-based, NGF-treated PC12, GFPQ80 (AID 1614); conditions: PC12 NGF-treated GFP-polyQ80 inclusion reduction;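 note: lower means fewer inclusions and 0 means no inclusions at all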
# [3] = viability loss in pontine glioma line – cell-based, SU-DIPG-XVII, MIPE5.0, CellTiter-Glo, qHTS, dose response (AID 1347060; cut-off not given, nearly all actives have AC50 up to about 26 µM;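 for AC50: cells exposed to compound for 48 hours before viability readout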); conditions: CellTiter-Glo ATP luminescence
# [4] = viability loss in pontine glioma line – cell-based, SU-DIPG-IV, MIPE4.0, CellTiter-Glo, qHTS, dose response (AID 1347063; cut-off not given, nearly all actives have AC50 up to about 30 µM;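 note: compound exposure lasted 48 hours before the viability readout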); conditions: CellTiter-Glo ATP luminescence
# [5] = viability loss in pontine glioma line – cell-based, SU-DIPG-XIII, MIPE5.0, CellTiter-Glo, qHTS, dose response (AID 1347064; cut-off not given, nearly all actives have AC50 up to about 23 µM); conditions: CellTiter-Glo ATP luminescence
# [6] = growth inhibition of DIPG cells – cell-based, MIPE5.0 library, qHTS (AID 1347068; cut-off not given, nearly all actives have IC50 up to about 30 µM); conditions: SU-DIPG-XXV viability
# [7] = tested on: Aerobactin synthetase IucA (Klebsiella pneumoniae); experiment: inhibition of K. pneumoniae IucA enzyme – biochemical, Tocris library, absorbance (AID 1345561); conditions: purified IucA enzyme assay, absorbance (OD) read-out; stronger effect = lower value;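 tested at 8 µM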;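 note: 100% = enzyme without compound and 0% = no enzyme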
# [8] = compounds altering HSF1 focus formation in cells – imaging, Selleck Cancer Library (AID 1347162; in the data active = plate-normalised HSF1 focus index below about 0.46); conditions: human cells, HSF1 nuclear foci imaging, at 10 µM; SSMD: measured here: HSF1 foci SSMD mean; cell count: measured here: cell number; plate-normalised HSF1 focus index: stronger effect = lower value
# [9] = viability loss in pontine glioma line – cell-based, SU-DIPG-XIII, MIPE4.0, CellTiter-Glo, qHTS, dose response (AID 1347061; cut-off not given, nearly all actives have AC50 up to about 37 µM;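 note: cells exposed to compound for 48 hours before readout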); conditions: CellTiter-Glo ATP luminescence
# [10] = target: ATP-dependent translocase ABCB1 (Homo sapiens) (UniProt P08183); experiment: P-glycoprotein substrate transport blockade – cell-based (AID 377; in the data active = fluorescence slope change above about 50%); conditions: MDR1-expressing cells, fluorescent substrate accumulation slope; stronger effect = higher value; concentration not given here
# Sequence of ATP-dependent translocase ABCB1 (Homo sapiens) (P08183 whole entry, looked up): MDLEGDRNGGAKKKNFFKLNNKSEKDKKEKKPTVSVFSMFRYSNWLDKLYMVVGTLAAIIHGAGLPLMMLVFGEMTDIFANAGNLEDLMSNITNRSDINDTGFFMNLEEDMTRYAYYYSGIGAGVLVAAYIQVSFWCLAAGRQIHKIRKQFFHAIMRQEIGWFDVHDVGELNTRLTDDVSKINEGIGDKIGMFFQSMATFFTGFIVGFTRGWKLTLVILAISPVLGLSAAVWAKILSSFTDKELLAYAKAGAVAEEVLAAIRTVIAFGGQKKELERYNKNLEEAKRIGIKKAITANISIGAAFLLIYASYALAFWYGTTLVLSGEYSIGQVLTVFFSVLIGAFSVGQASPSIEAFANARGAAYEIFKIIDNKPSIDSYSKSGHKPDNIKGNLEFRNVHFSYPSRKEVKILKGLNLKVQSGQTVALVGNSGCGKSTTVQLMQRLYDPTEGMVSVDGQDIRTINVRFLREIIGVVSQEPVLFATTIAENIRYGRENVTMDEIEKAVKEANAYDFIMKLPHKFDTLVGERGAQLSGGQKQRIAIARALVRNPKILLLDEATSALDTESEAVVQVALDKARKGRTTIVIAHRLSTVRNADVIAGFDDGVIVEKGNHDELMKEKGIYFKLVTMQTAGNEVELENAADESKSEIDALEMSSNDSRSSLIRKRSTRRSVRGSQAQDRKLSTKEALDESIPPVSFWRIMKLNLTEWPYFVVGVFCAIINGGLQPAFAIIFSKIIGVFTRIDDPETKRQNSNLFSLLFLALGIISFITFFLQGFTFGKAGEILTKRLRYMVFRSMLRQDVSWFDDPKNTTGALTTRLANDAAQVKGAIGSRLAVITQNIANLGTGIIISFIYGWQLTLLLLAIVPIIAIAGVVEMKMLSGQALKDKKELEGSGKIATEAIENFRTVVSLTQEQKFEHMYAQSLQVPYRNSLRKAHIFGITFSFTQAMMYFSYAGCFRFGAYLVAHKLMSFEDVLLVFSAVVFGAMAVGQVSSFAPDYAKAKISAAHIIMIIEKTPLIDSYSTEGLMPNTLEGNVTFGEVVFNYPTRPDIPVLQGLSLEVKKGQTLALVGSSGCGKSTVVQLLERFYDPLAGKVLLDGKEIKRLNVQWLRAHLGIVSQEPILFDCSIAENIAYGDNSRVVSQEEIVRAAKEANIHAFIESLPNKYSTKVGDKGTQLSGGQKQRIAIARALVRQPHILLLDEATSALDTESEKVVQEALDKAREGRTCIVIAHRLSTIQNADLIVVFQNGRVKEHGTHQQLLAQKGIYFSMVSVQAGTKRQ
structure (smiles),measurement,setting,value
COC(=O)[C@H](c1ccccc1Cl)N1CCc2sccc2C1,rescue above control,[1],1.25
same,inclusion score,[2],2
same,outcome,[3],inactive
same,outcome,[4],inactive
same,outcome,[5],inactive
same,outcome,[6],inactive
O=[N+]([O-])c1cccc2cn[nH]c12,remaining activity,[7],107% (inactive)
CCc1ccc(CCOc2ccc(CC3SC(=O)NC3=O)cc2)nc1 (stereo unspecified),outcome,[3],inactive
same,outcome,[5],inactive
same,SSMD,[8],-1.24
same,cell count,[8],7530
same,plate-normalised HSF1 focus index,[8],0.926 (inactive)
CC(C)NCC(O)COc1ccc(CC(N)=O)cc1 (stereo unspecified),rescue above control,[1],-0.75
same,inclusion score,[2],2
same,remaining activity,[7],121% (inactive)
CC(C)NCC(O)COc1cccc2ccccc12 (stereo unspecified),rescue above control,[1],-3.83
same,inclusion score,[2],2
same,remaining activity,[7],97.5% (inactive)
CC(C(=O)O)c1ccc(-c2ccccc2)c(F)c1 (stereo unspecified),rescue above control,[1],19
same,inclusion score,[2],2
same,remaining activity,[7],123% (inactive)
same,AC50,[9],16.6 µM (active)
same,outcome,[5],inactive
same,outcome,[6],inactive
CC[C@H](C)C(=O)O[C@H]1CCC=C2C=C[C@H](C)[C@H](CC[C@@H]3C[C@@H](O)CC(=O)O3)[C@H]21,remaining activity,[7],123% (inactive)
same,AC50,[3],6.61 µM (active)
CC(=O)N=c1sc(S(N)(=O)=O)nn1C,fluorescence slope change,[10],65.4% (active)
same,rescue above control,[1],-0.14
same,inclusion score,[2],2
Cn1cc[nH]c1=S,fluorescence slope change,[10],21.6% (inactive)
same,rescue above control,[1],-4.12
same,inclusion score,[2],2
CC(CCc1ccccc1)NCC(O)c1ccc(O)c(C(N)=O)c1 (stereo unspecified),rescue above control,[1],19.4
same,inclusion score,[2],2
OC[C@H]1O[C@@H](Oc2cc(O)cc(/C=C/c3ccc(O)cc3)c2)[C@H](O)[C@@H](O)[C@@H]1O,outcome,[6],inactive
Nc1ccn([C@@H]2O[C@H](CO)[C@@H](O)C2O)c(=O)n1 (stereo partly specified),AC50,[3],0.263 µM (active)
same,outcome,[9],inactive
same,outcome,[5],inactive
same,outcome,[6],inactive
same,SSMD,[8],-7.27
same,cell count,[8],7440
same,plate-normalised HSF1 focus index,[8],0.739 (inactive)
CC(=O)O[C@]1(C(C)=O)CC[C@H]2[C@@H]3C[C@H](C)C4=CC(=O)CC[C@]4(C)[C@H]3CC[C@@]21C,outcome,[4],inactive
same,outcome,[6],inactive
O=C(O[C@@H]1Cc2c(O)cc(O)cc2O[C@@H]1c1cc(O)c(O)c(O)c1)c1cc(O)c(O)c(O)c1,SSMD,[8],0.931
same,cell count,[8],6910
same,plate-normalised HSF1 focus index,[8],1.03 (inactive)
C[C@H](CCC(=O)O)[C@H]1CC[C@H]2[C@@H]3[C@@H](O)C[C@@H]4C[C@H](O)CC[C@]4(C)[C@H]3CC[C@]12C,outcome,[3],inactive
same,outcome,[4],inactive
same,outcome,[6],inactive
CCN1CCN(C(=O)N[C@@H](C(=O)N[C@@H]2C(=O)N3[C@@H]2SC(C)(C)[C@@H]3C(=O)O)c2ccccc2)C(=O)C1=O,fluorescence slope change,[10],1.5% (inactive)
CC(C)[N+]1(C)C2CCC1CC(OC(=O)C(CO)c1ccccc1)C2 (stereo unspecified),remaining activity,[7],98.6% (inactive)
same,outcome,[4],inactive
COc1ccc2c3c1O[C@H]1C[C@@H](O)C=C[C@@]31CCN(C)C2,fluorescence slope change,[10],9.8% (inactive)
same,rescue above control,[1],0.01
same,inclusion score,[2],2
same,remaining activity,[7],110% (inactive)
same,outcome,[9],inactive
same,outcome,[4],inactive
CN(C)CCC(c1ccc(Cl)cc1)c1ccccn1 (stereo unspecified),fluorescence slope change,[10],220% (active)
same,rescue above control,[1],7.64
same,inclusion score,[2],2
C=CC1=C(C(=O)O)N2C(=O)[C@@H](NC(=O)/C(=N\O)c3csc(N)n3)[C@H]2SC1 (stereo in doubt),outcome,[4],inactive
CNCCC=C1c2ccccc2CCc2ccccc21,fluorescence slope change,[10],145% (active)
CCCC1O[C@@H]2C[C@H]3[C@@H]4CCC5=CC(=O)C=C[C@]5(C)[C@H]4[C@@H](O)C[C@]3(C)[C@]2(C(=O)CO)O1 (stereo partly specified),fluorescence slope change,[10],56.9% (active)
same,remaining activity,[7],98.4% (inactive) and 108% (inactive)

# Reference: PubChem BioAssay
